Experimental data reported in PubChem BioAssay (EPA / NIEHS).
Where “and” joins values, the source holds several entries; their conditions need not be identical. Equal values may be shown once. Results filed as inconclusive are left out. The source holds several records for some structures; these can differ, active in one and inactive in another. Calls of active or inactive are those of the source. Rule for the calls, unless noted: active = hit-call score of the fitted dose curve at least 0.9, where 1 is the maximum; inactive = score below 0.9.

Columns and labels:
[1] = biological target: human Vitamin D Receptor (VDR), VDR (gene 7421) (UniProt P11473); test: ATG_VDR_TRANS: Attagene TRANS-FACTORIAL HepG2 Assay for human Vitamin D Receptor (VDR) (AID 2283022; active = hit-call score of the fitted dose curve at least 0.9, where 1 is the maximum)
human Vitamin D Receptor (VDR), VDR (gene 7421), sequence (P11473 whole entry, looked up): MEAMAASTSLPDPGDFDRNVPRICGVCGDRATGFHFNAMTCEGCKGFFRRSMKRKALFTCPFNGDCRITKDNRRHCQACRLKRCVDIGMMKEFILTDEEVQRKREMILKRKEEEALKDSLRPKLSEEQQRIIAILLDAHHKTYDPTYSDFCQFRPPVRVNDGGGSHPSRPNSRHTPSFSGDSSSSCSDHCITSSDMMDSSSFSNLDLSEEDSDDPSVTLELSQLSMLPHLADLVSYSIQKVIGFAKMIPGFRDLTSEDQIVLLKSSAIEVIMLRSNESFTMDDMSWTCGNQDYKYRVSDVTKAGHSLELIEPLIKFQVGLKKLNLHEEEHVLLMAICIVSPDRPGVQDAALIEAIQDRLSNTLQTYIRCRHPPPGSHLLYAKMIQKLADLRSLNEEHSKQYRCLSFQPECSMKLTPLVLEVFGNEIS
How it was run: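 Multiplexed TRANS reporter in HepG2; 24 h treatment; reporter mRNA by RT-PCR plus capillary electrophoresis; upregulation scored relative to DMSO.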

[2] = BSK_3C_SRB: Viability Assessment in the BioMAP Diversity Plus: 3C Assay (AID 2283023); details: primary human endothelial cells (HUVEC);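 note: fitted both ways against DMSO so a hit may be signal rise or drop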
How it was run: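 Overt cytotoxicity is gauged in parallel confluent HUVEC cultures by SRB total-protein staining at the time of biomarker measurement, 24 h after dosing. Gain or loss of signal is fitted versus DMSO.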

[3] = BSK_3C_Vis: BioMAP Diversity Plus: 3C Assay for Morphology Visualization (AID 2283025); details: primary human endothelial cells (HUVEC);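 note: fitted both ways so gain or loss versus DMSO counts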
How it was run: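 Human umbilical vein endothelial cells in the 3C system were imaged by light microscopy 24 h after chemical dosing to record cell morphology. Activity was fitted bidirectionally against DMSO as negative control and baseline; the endpoint serves as a background control.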

[4] = read-out: Pselectin, SELP (gene 6403); test: BSK_4H_Pselectin: BioMAP Diversity Plus: 4H Assay for Pselectin Biomarker Activity (AID 2283026); details: primary human endothelial cells (HUVEC); actives raise or lower the signal
How it was run: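 Primary human umbilical vein endothelial cells were exposed to test chemical for 24 h, then cell-surface P-selectin was quantified by ELISA. Activity was fitted bidirectionally against DMSO as negative control and baseline.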

[5] = BSK_4H_SRB: Viability Assessment in the BioMAP Diversity Plus: 4H Assay (AID 2283027); details: primary human endothelial cells (HUVEC);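 note: cells exposed to compound for 24 h before staining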;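 for AC50: curves fitted both ways versus DMSO so AC50 may be loss or gain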
How it was run: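 Human umbilical vein endothelial cells, 24 h after chemical dosing; total protein measured by 0.1% sulforhodamine B staining after 10% TCA fixation, read at 560 nm. Bidirectional fitting against DMSO.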

[6] = BSK_BE3C_SRB: Viability Assessment in the BioMAP Diversity Plus: BE3C Assay (AID 2283028); details: primary human bronchial epithelial cells;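 for AC50: fitted both ways so AC50 may mark signal gain or loss versus DMSO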
How it was run: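 SRB total-protein staining (0.1%, after TCA fixation) of chemically dosed human bronchial epithelial primary cells at 24 h; DMSO serves as the negative control for bidirectional curve fitting.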

[7] = read-out: Thrombomodulin, THBD (gene 7056); test: BSK_3C_Thrombomodulin: BioMAP Diversity Plus: 3C Assay for Thrombomodulin Biomarker Activity (AID 2283029); details: primary human endothelial cells (HUVEC); actives raise or lower the signal
How it was run: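 Primary human umbilical vein endothelial cells (3C system) were exposed to chemical for 24 h, then thrombomodulin levels were measured by ELISA. Activity was fitted bidirectionally against the DMSO negative control as baseline.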

[8] = read-out: Urokinase-type plasminogen activator receptor (uPAR), PLAUR (gene 5329); test: BSK_4H_uPAR: BioMAP Diversity Plus: 4H Assay for Urokinase-type plasminogen activator receptor (uPAR) Biomarker Activity (AID 2283030); details: primary human endothelial cells (HUVEC); actives raise or lower the signal
How it was run: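 Endpoint derived via bidirectional curve fitting against DMSO baseline; readout was ELISA detection of uPAR on umbilical vein endothelial cells at 24 h post-treatment, with SRB-stained parallel cultures assessing cytotoxicity.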

[9] = read-out: Vascular endothelial growth factor receptor 2 (Homo sapiens) (UniProt P35968); test: BSK_4H_VEGFRII: BioMAP Diversity Plus: 4H Assay for Vascular endothelial growth factor receptor 2 (VEGFR2) Biomarker Activity (AID 2283031); details: primary human endothelial cells (HUVEC); actives raise or lower the signal;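 for AC50: cell-surface VEGFR2 protein level quantified by ELISA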
How it was run: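 In this multiplexed HUVEC system, biomarker ELISA was performed after 24 h chemical exposure. Parallel SRB staining (TCA fixation, 560 nm) tracked cytotoxicity; DMSO served as baseline.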

[10] = read-out: Matrix Metallopeptidase 1 (MMP1), MMP1 (gene 4312); test: BSK_BE3C_MMP1: BioMAP Diversity Plus: BE3C Assay for Matrix Metallopeptidase 1 (MMP1) Biomarker Activity (AID 2283024); details: primary human bronchial epithelial cells; actives raise or lower the signal
How it was run: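 Primary human bronchial epithelial cells were dosed with test chemicals, and MMP1 levels were measured by ELISA 24 h later. Data were fitted bidirectionally against DMSO as the negative control and activity baseline.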

Measured: AC50

COc1cc(CCC(=O)CC(=O)CCc2ccc(O)c(OC)c2)ccc1O
inactive: [1]

Nc1cccc2c(N)cccc12
not listed: [10]
inactive: all other assays above

Cc1cc(CCN2CCN(c3nsc4ccccc34)CC2)cc2c1NC(=O)CC2(C)C
active: [10] 31.2 µM | [3] 16.3 µM | [4] 16.5 µM | [5] 20 µM | [6] 32.4 µM | [7] 4.31 µM | [8] 4.39 µM
inactive: [1] | [9]

CCC(C)(C)C1CCC(O)CC1 (centres undefined)
not listed: [2]
inactive: all other assays above

O=C(O)Cc1cc(I)c(Oc2cc(I)c(O)c(I)c2)c(I)c1
active: [4] 20.2 µM | [6] 8.8 µM | [8] 19.9 µM
not listed: [10]
inactive: all other assays above

CCCCCCCCCCCCCCCS(=O)(=O)Oc1ccccc1
not listed: [10]
inactive: all other assays above

OCCC(F)(F)C(F)(F)C(F)(F)C(F)(F)C(F)(F)C(F)(F)C(F)(F)C(F)(F)F
active: [1] 100 µM | [2] 29.1 µM and 19 µM | [10] 48 µM | [4] 14.5 µM and 13.5 µM | [5] 18.2 µM and 15.6 µM | [6] 22.8 µM and 20 µM | [8] 39.7 µM and 27.8 µM | [9] 47.9 µM and 20.6 µM
inactive: [1] | [2] | [10] | [3] | [4] | [5] | [6] | [7] | [8] | [9]

Cc1ccc(S(=O)(=O)O)c(C)c1
inactive: [1]

CCCCC[C@H](O)CC(=O)CCc1ccc(O)c(OC)c1
inactive: [1]

C=C(C)C(=O)OCCC(F)(F)C(F)(F)C(F)(F)C(F)(F)C(F)(F)C(F)(F)F
active: [5] 20 µM
inactive: [1] | [10] | [3] | [4] | [5] | [6] | [7] | [8] | [9]

CN1CCN(c2ccccc2/C=C2\SCCN(c3ccc(Cl)c(Cl)c3)C2=O)CC1
active: [2] 16.3 µM | [3] 13.9 µM | [4] 6.28 µM | [5] 15 µM | [6] 33.3 µM | [8] 5.49 µM
inactive: [1] | [7] | [9]

CCN(CC)CCNc1ccc(CNC=O)c2sc3ccc(OC)cc3c(=O)c12
inactive: [6] | [7]
active: [1] 1.47 µM | [10] 20 µM | [3] 14.4 µM | [4] 14.3 µM | [5] 25.4 µM | [8] 9.57 µM | [9] 20 µM

CCCOC(=O)c1ccc(O)cc1
inactive: all assays above

Cc1oc(-c2ccccc2)nc1CCOc1ccc(C[C@H](Nc2ccccc2C(=O)c2ccccc2)C(=O)O)cc1
inactive: [1] | [10] | [7] | [9]
active: [3] 37.5 µM | [4] 32.9 µM | [5] 15.1 µM | [6] 5.13 µM | [8] 15.6 µM

CCCCCCCCCCCCCC[N+](C)(C)C
inactive: [1] | [8] | [9]
active: [10] 5.8 µM | [3] 3.02 µM | [4] 1.95 µM | [5] 5.31 µM | [6] 5.28 µM

CC(=O)CC(C)(C)O
not listed: [10]
inactive: all other assays above

CCCOc1sc(C(=O)N2CCC(c3cc(CN)ccc3F)CC2)c(C)c1Br
active: [2] 5 µM | [3] 8.81 µM | [4] 6.2 µM | [5] 5.82 µM | [6] 4.93 µM | [7] 4.5 µM | [8] 6.64 µM | [9] 4.78 µM
inactive: [1]
